In PubChem BioAssay (Tox21):
Inconclusive results are not listed. A number with no mark means an inactive call. The source made the active and inactive calls. Calls come from the whole dose curve; as a rule, active = well fitted activation curve with a large enough effect in the repeat runs; inconclusive = weak or mixed curves; inactive = no such curve, though single readings can be large or run the other way. Positions of bridges follow the written chain, without caps; N, C: chain ends. Non-standard residues stand in square brackets, D forms with d. Residues, ends and D or L forms follow the SMILES beside them. ξ: configuration not given here. *: point of attachment. d(aThr) = C[C@@H](O)[C@@H](N)C(=O)O; ξThr(3R) = C[C@@H](O)C(N)C(=O)O; X3 = CC[C@@H](C)CCCCC(=O)*; dDab = NCC[C@@H](N)C(=O)O

Test: qHTS assay for small molecules that induce genotoxicity in human embryonic kidney cells expressing luciferase-tagged ATAD5 (AID 651632); note: nearly all actives have a fitted effect of over 15% in size
Details: HEK293T ATAD5-luciferase induction, 16 h; series mostly up to 83.3 µM; activation: at the top concentration
Summary of the method: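 Reporter cells (HEK293T) express luciferase-tagged ATAD5, a protein that accumulates after DNA damage. Treat 16 hr at 37C/5% CO2, add Amplite, wait 30 min at RT, and read luminescence.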
% is set by controls: 0 for no effect and ±100 for the full control effect; potency is the fitted concentration of half-maximal effect.

| Compound | activation | Potency |
| --- | --- | --- |
| CSc1nc2cc(Oc3cccc(Cl)c3Cl)c(Cl)cc2[nH]1 | -19.5% |  |
| Cc1ccc(S(=O)(=O)NC(=O)N[C@@H](C)Cc2ccccc2)cc1 | 1.39% |  |
| CC[C@@H](C)CCCCC(=O)N[C@H](CCN)C(=O)N[C@@H](C(=O)N[C@H](CCN)C(=O)N[C@@H]1CCNC(=O)C([C@@H](C)O)NC(=O)[C@@H](CCN)NC(=O)[C@@H](CCN)NC(=O)[C@@H](CC(C)C)NC(=O)[C@@H](Cc2ccccc2)NC(=O)[C@@H](CCN)NC1=O)[C@@H](C)O (stereo partly drawn) (X3-[dDab][d(aThr)][dDab][dDab][dDab][dF][dL][dDab][dDab][ξThr(3R)]; lactam 4-C) | 0.868% |  |
| COC(=O)C1=C(C)NC(C)=C(C(=O)O[C@H]2CCN(Cc3ccccc3)C2)[C@H]1c1cccc([N+](=O)[O-])c1 | -6.18% |  |
| CCCCCCCCCCCCCCCCOCCOCCOCCOCCOCCOCCOCCOCCOCCOCCOCCOCCOCCOCCOCCOCCOCCOCCOCCOCCO | -4.4% |  |
| CCC(=O)O[C@@H]1CC(=O)O[C@H](C)C/C=C/C=C/[C@H](O)[C@H](C)C[C@H](CC=O)[C@H](O[C@@H]2O[C@H](C)[C@@H](O[C@H]3C[C@@](C)(O)[C@@H](OC(=O)CC)[C@H](C)O3)[C@H](N(C)C)[C@H]2O)[C@H]1OC | -3.45% [at 39.1 µM] |  |
| O=C(Nc1ccc(/C=C/c2ccc(NC(=O)c3cc(S(=O)(=O)O)c4cccnc4c3O)cc2S(=O)(=O)O)c(S(=O)(=O)O)c1)c1cc(S(=O)(=O)O)c2cccnc2c1O | 3.82% |  |
| C[C@]12C=CC(=O)N[C@@H]1CC[C@@H]1[C@@H]2CC[C@]2(C)[C@@H](C(=O)Nc3cc(C(F)(F)F)ccc3C(F)(F)F)CC[C@@H]12 | 4.53% |  |
| O=C(O)CN(CC(=O)O)CC1=CC2C(=CC1=O)Oc1cc(O)c(CN(CC(=O)O)CC(=O)O)cc1C21OC(=O)c2ccccc21 (centres undefined) | 1.53% |  |
| NC(N)=NCC1COc2ccccc2O1 (centres undefined) | -2.74% |  |
| CC[C@]1(O)CC2CN(CCc3c([nH]c4ccccc34)[C@@](C(=O)OC)(c3cc4c(cc3OC)N(C)[C@H]3[C@@](O)(C(N)=O)[C@H](O)[C@]5(CC)C=CCN6CC[C@]43[C@@H]65)C2)C1 (some centres undefined) |  | 3.35 µM (active) |
| NC(=O)C[C@@H](N)C(=O)O | 3.4% |  |
| CN=C(NC)NCc1ccccc1 | 3.1% |  |
| CC(C)NCC(O)COc1ccccc1-n1cccc1 (centres undefined) | -7.29% |  |
| CN(CCO)CC(O)Cn1cnc2c1c(=O)n(C)c(=O)n2C (centres undefined) (tested in a mixture with another compound) | -1.73% |  |
| COc1ccccc1N1CCN(CCCC(=O)c2ccc(F)cc2)CC1 | -7.53% |  |
| CN[C@@H]1[C@@H](O)[C@@H](O[C@@H]2[C@@H](O)[C@H](OC3OC(CN)=CCC3N)[C@@H](N)C[C@H]2N)OC[C@]1(C)O (some centres undefined) | 2.71% [at 39.1 µM] |  |
| c1ccc2cc(C3=NCCN3)ccc2c1 | -2.08% |  |
| O=C(OC[C@H]1O[C@](O)(COC(=O)c2cccnc2)[C@@H](OC(=O)c2cccnc2)[C@@H]1OC(=O)c1cccnc1)c1cccnc1 | 0.815% |  |
| CCC(=O)OCC(=O)[C@@]1(OC(=O)CC)[C@@H](C)C[C@H]2[C@@H]3CCC4=CC(=O)C=C[C@]4(C)[C@@]3(F)[C@@H](O)C[C@@]21C | -10.2% |  |

| Compound | activation | Potency |
| --- | --- | --- |
| Cc1cc(O)c2c(c1)O[C@@]1(C)CC[C@H]3C(C)(C)CCCC34CO[C@@H]2[C@H]41 (some centres undefined) | -9.76% |  |
| C#C[C@]1(O)CC[C@H]2[C@@H]3CCC4=C(CCC(=O)C4)[C@H]3CC[C@@]21C | 2.36% [at 39.1 µM] |  |
| OCC(S)CS (centres undefined) | -10.4% |  |
| CCCCCc1ccc(C)cc1O | -3.93% |  |
| NCCC(=O)[N-][C@@H](Cc1cnc[nH]1)C(=O)O.[Zn] | 2.31% |  |
| O=C(O)c1cc(N=Nc2ccc(O)c(C(=O)O)c2)ccc1O | -1.66% |  |
| O=C(O)c1c(Cl)c(Cl)c(Cl)c(Cl)c1-c1c2cc(I)c(=O)c(I)c-2oc2c(I)c(O)c(I)cc12 | -5.49% |  |
| CCC[C@@H]1C[C@@H](C(=O)N[C@@H]([C@H]2O[C@H](SC)[C@H](O)[C@@H](O)[C@H]2O)[C@H](C)Cl)N(C)C1 | -1.04% |  |
| CC(C)N=c1cc2n(-c3ccc(Cl)cc3)c3ccccc3nc-2cc1Nc1ccc(Cl)cc1 | -4.95% [at 39.1 µM] |  |
| C[C@@H]1CCC2[C@@H](C)[C@@H](O)O[C@@H]3O[C@@]4(C)CC[C@@H]1[C@@]23OO4 (some centres undefined) | -15.9% |  |
| CC(=O)N[C@@H](C=O)[C@@H](O)[C@H](O)[C@H](O)CO | -1.87% |  |
| CCOC(=O)C1=C(COCCN)NC(C)=C(C(=O)OC)C1c1ccccc1Cl (centres undefined) |  | inactive |
| CCOC(=O)[C@@H](N)CS | -5.14% |  |
| CC[C@@H]1/C=C(\C)C[C@H](C)C[C@H](OC)[C@H]2O[C@@](O)(C(=O)C(=O)N3CCCC[C@H]3C(=O)O[C@H](/C(C)=C/[C@@H]3CC[C@@H](Cl)[C@H](OC)C3)[C@H](C)[C@@H](O)CC1=O)[C@H](C)C[C@@H]2OC | -2.46% |  |
| CCCCCCCCCCCCCCCC(=O)O[C@@H]1CC(C)=C(/C=C/C(C)=C/C=C/C(C)=C/C=C/C=C(C)/C=C/C=C(C)/C=C/C2=C(C)C[C@@H](OC(=O)CCCCCCCCCCCCCCC)CC2(C)C)C(C)(C)C1 | 2.41% |  |
| CCCCCCC(=O)O[C@H]1CC[C@H]2[C@@H]3CCc4cc(O)ccc4[C@H]3CC[C@]12C | 3.86% |  |
| CN=C1C=CC(=C(c2ccc(N(C)C)cc2)c2ccc(N(C)C)cc2)C=C1 | -18.3% |  |
| CCCC1([C@H](O)C/C=C/[C@H]2[C@H](O)CC(=O)[C@@H]2CCCCCCC(=O)OC)CCC1 | -7.6% |  |
| C=C1C(=C/C=C2\CCC[C@]3(C)[C@@H]([C@H](C)/C=C/[C@H](C)C(C)C)CC[C@@H]23)C[C@@H](O)C[C@@H]1O | -1.41% |  |
